Screens: PubChem, National Center for Advancing Translational Sciences (NCATS)
IMPase inh: IMPase inhibition in cells | CHO-M1 cells, IP1 accumulation, HTRF TR-FRET ratio | inhibition (IP1 accumulation), % at 46.1 µM | 120,000 tested, under 10 active; active = well fitted curve in the direction sought with a large enough effect in the signal ratio, not every such curve was filed as active; inconclusive = small, poorly fitted or top-dose-only effect, or a change in a side signal; inactive = no such curve, though single readings can be large or run the other way; the % refers to the signal ratio;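 also: cells stimulated with carbachol in lithium chloride buffer; plate controls were DMSO basal wells for no effect and reference inhibitor wells for full effect; higher means more IMPase inhibition seen as more IP1 and lower FRET ratio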
Target sequence (P97697 whole entry, looked up): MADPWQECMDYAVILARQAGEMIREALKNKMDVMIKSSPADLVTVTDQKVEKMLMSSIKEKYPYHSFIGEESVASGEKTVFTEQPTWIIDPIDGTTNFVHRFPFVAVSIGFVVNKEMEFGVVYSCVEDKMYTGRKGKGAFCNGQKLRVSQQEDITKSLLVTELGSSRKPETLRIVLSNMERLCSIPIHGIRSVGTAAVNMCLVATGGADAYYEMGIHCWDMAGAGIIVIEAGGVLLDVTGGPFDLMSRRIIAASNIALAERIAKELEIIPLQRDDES
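CHO-M1, 2000 cells/well, cultured 16–30 h; cpd up to 46 uM; carbachol (50 uM solution, stimulation buffer w/ 50 mM LiCl, pH 7.4), 30 min 37C; IP-One TR-FRET, 10 min RT; Ex 320/Em 665, 620; Hill-fit AC50.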
ALDH1A1 inh: ALDH1A1 (human) enzyme inhibition; P00352; Purified ALDH1A1, NADH fluorescence, propionaldehyde substrate; Potency, µM (titrated, usually from 75.3 µM), without a hit: at the top dose activity, negative = inhibition, hits mostly inhibitors; 220,000 tested, 7.3% active; AID 1030;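 also: potency is read from the fitted curve at half-maximal effect; plate controls were no enzyme wells and a reference inhibitor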
HPGD inh: blocks human HPGD enzyme activity. P15428. purified HPGD, NADH fluorescence kinetic, PGE2 substrate. Potency, µM, for the others: at the top dose activity change, negative = inhibition, usual class: inhibitors. 150,000 tested, 4.3% active. AID 894; also: potency is read from the fitted curve at half-maximal effect
Target sequence (P15428 whole entry, looked up): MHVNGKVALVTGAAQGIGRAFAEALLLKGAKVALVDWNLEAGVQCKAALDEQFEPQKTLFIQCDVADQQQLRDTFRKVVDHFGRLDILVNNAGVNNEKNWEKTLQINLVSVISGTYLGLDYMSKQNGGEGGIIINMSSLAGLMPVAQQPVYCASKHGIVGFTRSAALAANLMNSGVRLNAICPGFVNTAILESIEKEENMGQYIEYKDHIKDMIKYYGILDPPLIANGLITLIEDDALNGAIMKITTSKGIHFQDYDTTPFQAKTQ
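NADH formation kinetics: reaction with 30 uM PGE2 and 1 mM NAD+ (final), 20 nM enzyme, Tris-HCl pH 8 with Tween 20, after 15 min compound preincubation at room temperature. Fluorescence change, last versus first of five reads.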
The depositor's hits bear a star; [ ] = remark or other dose. An excerpt weighted towards active compounds, which were near 9% of everything screened. Unless noted, calls follow the shape of the dose curve; as a rule, active = well fitted inhibition curve with a large enough effect (not every such curve was filed as active); inconclusive = small, poorly fitted or top-dose-only effect, or another doubt; inactive = no such curve, though single readings can be large or run the other way. Unless noted, % is scaled to controls: 0 for no effect and ±100 for the full control effect.

CN1CCN(/N=C/c2c3ccccc3c(Cl)c3ccccc23)CC1 was read as ALDH1A1 inh -15%.
`COc1cc(CNCCc2ccccc2F)ccc1OCC(=O)N1CCCCC1` gave ALDH1A1 inh 8%.
CCc1cccc(C)c1NC(=O)CO/N=C(\C)c1cc2ccccc2o1 was read as ALDH1A1 inh 7% and HPGD inh -11%.
For Cc1ccc(S(=O)(=O)C2(C(=O)Nc3nccs3)CC2)cc1 the results were IMPase inh 0, ALDH1A1 inh -8% and HPGD inh -13%.
CCC(=O)Nc1ccc(OC)cc1OC was read as IMPase inh 9, ALDH1A1 inh 6% and HPGD inh -12%.
For C[C@@H]1Cc2ccccc2N1NC(=O)c1ccc(Cl)c(S(N)=O)c1 (stereo partly drawn) the results were IMPase inh 4[20.6 µM], ALDH1A1 inh 7.9µM* and HPGD inh -1%.
C=CCn1c(SC(C)C#N)nc2sc(CC)cc2c1=O (stereo not drawn) was read as ALDH1A1 inh 2µM*.
For Cc1cccc(NC(=O)CCNC(=O)c2ccco2)c1 the results were IMPase inh -20, ALDH1A1 inh 11% and HPGD inh -12%.
For Cc1cccn2c(NC(=O)c3cccs3)c(-c3ccccc3)nc12 the results were IMPase inh 1, ALDH1A1 inh 4% and HPGD inh -6%.
C=CCNC(=O)COC(=O)c1ccc(Cl)c(S(=O)(=O)N(Cc2ccccc2)c2ccccc2)c1 was read as IMPase inh 10, ALDH1A1 inh -1% and HPGD inh -16%.
For CCOC(=O)Cc1csc(/N=C/c2c(O)n(-c3ccc(C)cc3C)c(=O)c3ccccc23)n1 the results were ALDH1A1 inh inconclusive and HPGD inh -12%.
Screening CCC1CCCCN1C(=O)c1sc2nc(C)nc(N(CC)CC)c2c1C (stereo not drawn) returned ALDH1A1 inh 1%.
Screening Cc1ccc(SCc2nnc(NC(=O)c3ccccc3)s2)cc1 returned IMPase inh 2, ALDH1A1 inh 4% and HPGD inh -4%.
For Cc1ccc(-c2n[nH]c(=S)n2C)cc1Cl the results were ALDH1A1 inh 32%.
COc1cc(C=O)ccc1OCc1ccc(Cl)nc1 was read as ALDH1A1 inh 5µM*.
For COc1cccc(CN2CCN(Cc3cccc4nonc34)CC2CCO)c1 (stereo not drawn) the results were ALDH1A1 inh 7%.
`COc1cc2c(cc1OC)CN(Cc1ccc(C)s1)CC2` gave IMPase inh 2, ALDH1A1 inh 28µM* and HPGD inh -10%.
`Cn1c(C(=O)N2CCN(C3CCCCC3)CC2)cc2c(=O)n(C)c3ccccc3c21` gave IMPase inh 9, ALDH1A1 inh 11% and HPGD inh -8%.
Screening O=c1[nH]c2ccc(NC(=S)Nc3ccc(Cl)cc3Cl)cc2[nH]1 returned IMPase inh -3, ALDH1A1 inh inconclusive and HPGD inh -12%.
For O=c1[nH]c2ccc(NC(=S)Nc3ccc(Cl)cc3)cc2[nH]1 the results were IMPase inh 0, ALDH1A1 inh 7% and HPGD inh -6%.
Screening Cc1oc(=O)c(NC(=O)c2ccccc2)cc1C(=O)c1ccccc1 returned IMPase inh 7, ALDH1A1 inh 18µM* and HPGD inh -15%.
`COc1cc(CNC2CCCCC2OC)cc(OC)c1` (stereo not drawn) gave ALDH1A1 inh -4%.
O=C(CN(C(=O)CNS(=O)(=O)c1ccccc1)c1ccc2c(c1)OCCO2)NCc1ccco1 was read as IMPase inh inconclusive, ALDH1A1 inh 2% and HPGD inh -5%.
Cn1c(-c2cnn(-c3ccccc3)c2-n2cccc2)n[nH]c1=S was read as ALDH1A1 inh 22µM*.
Screening CC1(C)CC(=O)c2c(oc3c(Cl)cc(NS(=O)(=O)c4ccc(Br)cc4)cc23)C1 returned IMPase inh -2.
`CCOC(=O)c1nnn(CC(=O)NC(=O)Nc2ccc(F)cc2)c1C(=O)OCC` gave ALDH1A1 inh 11%.
Cc1ccc2cccnc2c1NC(=S)NC(=O)c1ccccc1 was read as IMPase inh 11, ALDH1A1 inh 28µM* and HPGD inh -20%.
Screening Cn1c(=O)[nH]c(=O)c2c1nc(N1CCCC1)n2CCCSc1nc2ccccc2o1 returned IMPase inh 4, ALDH1A1 inh -3% and HPGD inh 28µM*.
Screening O=C(CSc1nccn1-c1ncc(C(F)(F)F)cc1Cl)c1ccc(Cl)cc1 returned IMPase inh 1, ALDH1A1 inh -8% and HPGD inh -11%.
O=C(NC1CCCCC1)NC1CCN(S(=O)(=O)Cc2ccccc2)CC1 was read as IMPase inh -5, ALDH1A1 inh 4% and HPGD inh 2%.
Screening COc1cc(CNc2nc(C)c([N+](=O)[O-])c(C)c2C#N)cc(OC)c1 returned IMPase inh inconclusive, ALDH1A1 inh 4µM* and HPGD inh -6%.
For C=CCn1c(-c2ccc(Cl)cc2)c[nH]c1=S the results were IMPase inh 1, ALDH1A1 inh 1.4µM* and HPGD inh 11µM*.
Screening Nc1c(C(=O)Nc2ccc(F)cc2)sc(=S)n1-c1ccccc1F returned ALDH1A1 inh 13µM*.
Screening Cc1cccc(N/C(N)=N/c2nc(C)cc(=O)[nH]2)c1 returned ALDH1A1 inh -2%.
For CCOC(=O)Cc1nnc(NC(=O)CSc2ncc(-c3ccccc3)nn2)s1 the results were ALDH1A1 inh 9%.
Screening CC(=O)c1ccc(NC(=O)CCOc2ccccc2)cc1 returned IMPase inh 2.
For CCN(C(=O)c1ccc(C(=O)N(CC)c2ccccc2C)cc1)c1ccccc1C the results were IMPase inh -3.
CCOC(=O)C(C#N)C(c1cccnc1)c1c(C)[nH][nH]c1=O (stereo not drawn) was read as IMPase inh -2, ALDH1A1 inh -7% and HPGD inh 0%.
COc1ccc(N2C(=O)CC(Sc3nccc(C)n3)C2=O)cc1 (stereo not drawn) was read as IMPase inh 3, ALDH1A1 inh 22µM* and HPGD inh -2%.
Screening CCc1ccc(NC(=O)CC2C(=O)Nc3c2c(=O)n(C)c(=O)n3C)cc1 (stereo not drawn) returned IMPase inh 3, ALDH1A1 inh 100µM* and HPGD inh -19%.
`CC1(C)CN(c2ccsc2C(=O)O)C1=O` gave ALDH1A1 inh -2%.
Cc1ccc(C2CC2C(=O)NNC(=S)Nc2ccc(Cl)cc2)cc1 (stereo not drawn) was read as IMPase inh -2, ALDH1A1 inh 8.9µM* and HPGD inh inconclusive.
O=C(O)c1ccc(N2CC3CC(C2)c2cccc(=O)n2C3)c(NC(=S)Nc2ccc(Cl)cc2Cl)c1 (stereo not drawn) was read as ALDH1A1 inh 16µM*.
CC(C)(C)c1ccc(S(=O)(=O)N2CC(=O)Nc3ccccc32)cc1 was read as IMPase inh 2, ALDH1A1 inh inconclusive and HPGD inh -14%.
CCN=C1S/C(=C\c2ccc(OC)c(OCC)c2)C(=O)N1CC was read as ALDH1A1 inh -13% and HPGD inh -6%.
